± gives the standard deviation.
Key:
Settings in all cases: modulator concentration 10 µM
[1] = system: RAW-Dual (murine macrophage reporter line); assay: NF-kB reporter (SEAP) activity fold change vs agonist alone; higher = enhanced NF-kB activity
Summary of the method: (§1)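 RAW-Dual murine macrophage reporter cells were seeded at 50 000 per well in 384-well plates and pre-incubated 1 hour at 37 °C with compound pin-transferred to 10 μM final. After 1 hour, a PRR agonist was added and cells incubated overnight. Supernatant NF-κB (SEAP, QUANTI-Blue, 620 nm absorbance) and IRF (Lucia luciferase, QUANTI-Luc, luminescence) signals were divided by the mean agonist-only control on the same plate to give fold change. Two replicate plates were averaged, with errors by propagation.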

[2] = system: RAW-Dual (murine macrophage reporter line); assay: IRF reporter (Lucia luciferase) activity fold change vs agonist alone; higher = enhanced IRF activity
Summary of the method: as §1

[3] = system: RAW-Dual (murine macrophage reporter line); assay: viability score (confluency relative to resting cells, overnight) (fraction); higher = more viable, active = viable (0.7 or more)
Summary of the method: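 RAW-Dual macrophages in 384-well plates were exposed overnight to compound at 10 μM final. Confluency was imaged with IncuCyte, and two confluency masks were generated with IncuCyte software over all imaged wells. The viability score is confluency expressed relative to resting cells. Compounds were called viable if both masks exceeded 70% of resting cells.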

[4] = agonist: CpG ODN 1826 0.5 ug/mL

Structure (SMILES) | NF-kB reporter [1, 4] | NF-kB reporter ([1]; agonist: LPS 0.1 ug/mL) | NF-kB reporter ([1]; agonist: MPLA […]) | IRF reporter ([2]; agonist: 3'3'-cGAMP 10 ug/mL) | IRF reporter ([2]; agonist: LPS 0.1 ug/mL) | IRF reporter ([2]; agonist: MPLA […]) | viability score [3]
CC1(C)OC(=O)C(=Cc2ccc(I)o2)C(=O)O1 | 0.595 ± 0.069 | 1.01 ± 0.069 | 0.887 ± 0.17 | 0.589 ± 0.049 | 1.02 ± 0.18 | 0.877 ± 0.26 | 1.01 (active)
Cc1ccc(S(=O)(=O)O)cc1.NC(=O)c1cccc2cn(-c3ccc([C@@H]4CCCNC4)cc3)nc12 | 0.0798 ± 0.0034 | 0.142 ± 0.017 | 0.372 ± 0.027 | 0.041 ± 0.0076 | 0.0678 ± 0.01 | 0.0808 ± 0.016 | 0.881 (active)
CCCCN(Cc1ccccc1)C(=O)C1CCN(Cc2c(F)cccc2Cl)CC1 | 0.378 ± 0.034 | 1.09 ± 0.09 | 0.757 ± 0.056 | 1.01 ± 0.029 | 1.69 ± 0.27 | 1.36 ± 0.25 | 0.617 (inactive)
O=C(NCCC(CCO)c1ccccc1)c1cccc(Br)c1 (centres undefined) | 0.731 ± 0.033 | 1.03 ± 0.093 | 0.988 ± 0.053 | 0.653 ± 0.031 | 0.927 ± 0.18 | 0.958 ± 0.35 | 0.996 (active)
Cc1ccc(C23CC4CC(CC(CN)(C4)C2)C3)cc1.Cl | 0.827 ± 0.062 | 1.02 ± 0.063 | 1.95 ± 0.14 | 0.741 ± 0.031 | 1.27 ± 0.15 | 1.29 ± 0.13 | 0.46 (inactive)
CC(C)(C)NCC(O)COc1cccc2c1C[C@H](O)[C@H](O)C2 (some centres undefined) | 1.03 ± 0.091 | 0.97 ± 0.051 | 0.971 ± 0.034 | 0.892 ± 0.05 | 0.976 ± 0.032 | 0.961 ± 0.11 | 0.981 (active)
Cl.Fc1ccc(C2CCNCC2COc2ccc3c(c2)OCO3)cc1 (centres undefined) | 0.829 ± 0.23 | 0.938 ± 0.089 | 0.918 ± 0.058 | 0.916 ± 0.041 | 1.05 ± 0.18 | 1.07 ± 0.15 | 0.968 (active)
Cc1cc(O)nc(NN)n1 | 1.06 ± 0.087 | 1.01 ± 0.062 | 1.02 ± 0.033 | 0.983 ± 0.054 | 0.971 ± 0.13 | 0.861 ± 0.13 | 0.999 (active)
CC(=O)OC1=C(O)C=CC2C(C)=CC(=O)OC12 (centres undefined) | 0.954 ± 0.12 | 0.823 ± 0.079 | 1.04 ± 0.1 | 0.986 ± 0.034 | 1.3 ± 0.19 | 1.47 ± 0.3 | 1.01 (active)
CCC1(c2cnc[nH]2)Cc2ccccc2C1 | 0.746 ± 0.13 | 1.09 ± 0.17 | 0.862 ± 0.055 | 0.764 ± 0.21 | 1.33 ± 0.14 | 0.787 ± 0.11 | 0.876 (active)
COc1ccc(N2CC(C(=O)NCc3ccccc3C(F)(F)F)CC2=O)cc1 (centres undefined) | 1 ± 0.11 | 1.07 ± 0.085 | 0.935 ± 0.041 | 1.03 ± 0.051 | 1.2 ± 0.1 | 1.14 ± 0.29 | 1 (active)
CO[C@@]12[C@H](COC(N)=O)C3=C(C(=O)C(C)=C(N)C3=O)N1C[C@@H]1N[C@@H]12 | 2.4 ± 0.14 | 1.47 ± 0.1 | 2.16 ± 0.18 | 1.21 ± 0.069 | 1.42 ± 0.099 | 1.24 ± 0.24 | 0.644 (inactive)
COc1ccc(Cc2nnc(C3CCN(S(C)(=O)=O)CC3)s2)cc1 | 0.978 ± 0.069 | 1.04 ± 0.085 | 0.93 ± 0.12 | 1.06 ± 0.093 | 1.25 ± 0.076 | 1.09 ± 0.13 | 0.994 (active)
O=S(=O)(c1ccc(F)cc1)n1cccc1 | 0.812 ± 0.065 | 0.746 ± 0.047 | 1.09 ± 0.096 | 1.02 ± 0.05 | 1.49 ± 0.087 | 1.72 ± 0.22 | 0.988 (active)
COc1ccc(CNCc2ccc3ccccc3c2)c(OC)c1 | 0.163 ± 0.026 | 1.08 ± 0.09 | 1.79 ± 0.56 | 0.644 ± 0.046 | 1.74 ± 0.38 | 2.05 ± 0.59 | 0.688 (inactive)
NC(CO)(CO)CO.O=C(c1ccccc1)c1ccc2n1CCC2C(=O)O (centres undefined) | 0.916 ± 0.18 | 1.05 ± 0.087 | 0.977 ± 0.14 | 0.933 ± 0.032 | 1.07 ± 0.2 | 1.15 ± 0.19 | 1.01 (active)
CC(c1ccccc1)c1nnc(NC(=O)c2ccco2)s1 (centres undefined) | 0.853 ± 0.29 | 1.12 ± 0.12 | 1.04 ± 0.1 | 0.906 ± 0.027 | 1.13 ± 0.23 | 1.3 ± 0.32 | 0.968 (active)
O=C(CC12CC3CC(CC(C3)C1)C2)N1CCCCC1 | 0.863 ± 0.064 | 0.99 ± 0.11 | 0.949 ± 0.056 | 1.1 ± 0.037 | 1.53 ± 0.1 | 1.23 ± 0.15 | 0.911 (active)
O=C(O)CCCNC(=O)c1ccccc1C(=O)O | 0.896 ± 0.092 | 0.911 ± 0.067 | 0.952 ± 0.093 | 1.04 ± 0.043 | 1.3 ± 0.14 | 1.41 ± 0.21 | 1.03 (active)
O=c1c(O)c(-c2ccccc2)oc2cc(O)ccc12 | 1.21 ± 0.34 | 1.37 ± 0.084 | 1.43 ± 0.15 | 0.764 ± 0.026 | 0.947 ± 0.12 | 0.789 ± 0.077 | 1 (active)
CC1=NN(c2ccc(C)c(C)c2)C(=O)/C1=N\Nc1cccc(-c2cccc(C(=O)O)c2)c1O.NCCO.NCCO | 1.63 ± 0.31 | 1.28 ± 0.23 | 1.49 ± 0.14 | 0.601 ± 0.019 | 1.16 ± 0.098 | 1.2 ± 0.11 | 0.861 (active)
NC(CO)(CO)CO | 1.16 ± 0.24 | 1.1 ± 0.22 | 1.01 ± 0.11 | 0.964 ± 0.11 | 1.19 ± 0.12 | 0.966 ± 0.15 | 1 (active)
COc1ccccc1C(=O)Nc1ccc(-c2nc3cc(C)ccc3o2)cc1 | 0.794 ± 0.063 | 0.996 ± 0.051 | 1.12 ± 0.11 | 0.803 ± 0.039 | 1.55 ± 0.11 | 1.62 ± 0.14 | 0.975 (active)
Cc1occc1C(=O)Nc1ccc([N+](=O)[O-])cc1Cl | 0.88 ± 0.079 | 0.851 ± 0.066 | 0.898 ± 0.026 | 1.02 ± 0.088 | 0.931 ± 0.12 | 0.874 ± 0.2 | 0.995 (active)
CCOC(=O)c1sc(NN=Cc2cccc(Cl)c2)nc1C | 1.04 ± 0.12 | 1.06 ± 0.059 | 0.89 ± 0.053 | 0.849 ± 0.039 | 1.57 ± 0.23 | 1.18 ± 0.18 | 1.01 (active)
CCOc1ccc(S(=O)(=O)N2C3CCC2CC(S(=O)(=O)c2ccccc2)C3)cc1 (centres undefined) | 0.976 ± 0.06 | 1.05 ± 0.098 | 0.968 ± 0.053 | 0.977 ± 0.044 | 1.25 ± 0.2 | 1.25 ± 0.29 | 0.978 (active)
Cc1cccc(N2C(=O)C(=Cc3cccc([N+](=O)[O-])c3)SC2=S)c1C | 0.964 ± 0.1 | 1.02 ± 0.094 | 0.937 ± 0.06 | 0.853 ± 0.035 | 1.57 ± 0.17 | 1.29 ± 0.11 | 0.989 (active)

Reference: the supplement of paper PMC10646978
